# According to PubChem BioAssay (NCATS):
# Several values for one entry are separate records, joined by “and”; a condition that tells them apart may be missing. Equal entries are not always repeated. Inconclusive results are not listed. Where a call stands in place of a potency, no number is given. Activity calls are given as the source filed them. Unless noted, calls come from the whole dose curve; as a rule, active = well fitted curve in the direction sought with a large enough effect; inconclusive = small, poorly fitted or top-dose-only effect, or another doubt; inactive = no such curve, though single readings can be large; an effect the other way counts as inactive or inconclusive.
# How the values were obtained:
# [1] = biological target: Calcium and integrin-binding protein 1 (Homo sapiens) (UniProt Q99828); test: Primary qHTS for Identification of Calcium Integrin Binding Protein 1 (CIB1) Competitor (AID 1508620);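 note: GST tagged CIB1 binding a fluorescein labelled alphaIIb integrin peptide tracer; top concentration of the series differs between compounds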
# In short: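 CIB1-GST (1 uM final) and compound incubated 15 min at room temperature before adding FITC-alphaIIb peptide tracer (100 nM final). Competition for binding read by fluorescence polarization (ex 480, em 540) after another 15 min at room temperature.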
# [2] = biological target: Cytochrome P450 3A4 (Homo sapiens) (UniProt P08684); test: Cytochrome P450 family 3 subfamily A member 4 (CYP3A4) small molecule antagonists: luciferase qHTS assay (AID 1645841; active = well fitted curve in the direction sought with a large enough effect in the repeat runs; an effect the other way counts as inactive or inconclusive; note: nearly all actives have a fitted effect of over 45% in size)
# In short: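 Luminescent CYP3A4 activity readout: compounds plus enzyme-substrate mix 10 min at room temperature, reaction started with NADPH regenerating system for 1 h, stopped with detection reagent, read after 20 min. Ketoconazole served as control.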
# [3] = biological target: Cytochrome P450 2C9 (Homo sapiens) (UniProt P11712); test: Cytochrome P450 family 2 subfamily C member 9 (CYP2C9) small molecule antagonists: luciferase biochemical (cell-free) qHTS assay (AID 1645842; active = well fitted curve in the direction sought with a large enough effect in the repeat runs; an effect the other way counts as inactive or inconclusive; note: nearly all actives have a fitted effect of over 55% in size; note: potency is the fitted concentration of half-maximal effect)
# In short: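 P450-Glo CYP2C9 system: proluciferin substrate with enzyme in mix containing 0.4% BSA, 10 min at room temperature, then NADPH regeneration solution added and incubated 1 h at 37C. Detection reagent stopped reaction; luminescence read after 20 min as RLU.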
# [4] = Primary qHTS for inhibitors of nuclear receptor binding SET domain protein 2 (NSD2) in an isogenic RCH-ACV NSD2 p.E1099K mutant (9B) (AID 1645876); note: nearly all actives have a fitted effect of over 70% in size; note: potency is the fitted concentration of half-maximal effect
# [5] = biological target: Cytochrome P450 2D6 (Homo sapiens) (UniProt P10635); test: Cytochrome P450 family 2 subfamily D member 6 (CYP2D6) small molecule antagonists: luciferase biochemical (cell-free) qHTS assay (AID 1645840; active = well fitted curve in the direction sought with a large enough effect in the repeat runs; an effect the other way counts as inactive or inconclusive; note: nearly all actives have a fitted effect of over 55% in size; note: potency is the fitted concentration of half-maximal effect)
# In short: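 P450-Glo CYP2D6 system: proluciferin substrate converted by enzyme to luciferin, read by luminescence proportional to activity. Enzyme-substrate mix with compound 10 min at room temperature, then NADPH regeneration 1 h before detection reagent.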
# [6] = Primary qHTS for inhibitors of nuclear receptor binding SET domain protein 2 (NSD2) in an RCH-ACV wild type WT cells (2C) (AID 1645877); note: nearly all actives have a fitted effect of over 70% in size; note: potency is the fitted concentration of half-maximal effect
# [7] = biological target: N-terminal Xaa-Pro-Lys N-methyltransferase 1 (Homo sapiens) (UniProt Q9BV86); test: Confirmatory qHTS for Inhibitors of N-terminal methyltransferase 1 (NTMT1): MTaseGlo Assay (AID 1645874);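 note: luminescence from SAH made as NTMT1 methylates SPKRIA peptide using SAM; series mostly up to about 100 µM; nearly all actives have a fitted effect of over 65% in size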
# In short: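 MTase-Glo luminescence measured SAH formed by 125 nM NTMT1 from 100 uM SAM and 1 uM SPKRIA peptide over 30 min at room temperature, following 15 min compound preincubation. Percent inhibition against no-enzyme and DMSO controls gave 4-parameter Hill fits.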
# Cytochrome P450 2D6 (Homo sapiens), sequence (P10635 whole entry, looked up): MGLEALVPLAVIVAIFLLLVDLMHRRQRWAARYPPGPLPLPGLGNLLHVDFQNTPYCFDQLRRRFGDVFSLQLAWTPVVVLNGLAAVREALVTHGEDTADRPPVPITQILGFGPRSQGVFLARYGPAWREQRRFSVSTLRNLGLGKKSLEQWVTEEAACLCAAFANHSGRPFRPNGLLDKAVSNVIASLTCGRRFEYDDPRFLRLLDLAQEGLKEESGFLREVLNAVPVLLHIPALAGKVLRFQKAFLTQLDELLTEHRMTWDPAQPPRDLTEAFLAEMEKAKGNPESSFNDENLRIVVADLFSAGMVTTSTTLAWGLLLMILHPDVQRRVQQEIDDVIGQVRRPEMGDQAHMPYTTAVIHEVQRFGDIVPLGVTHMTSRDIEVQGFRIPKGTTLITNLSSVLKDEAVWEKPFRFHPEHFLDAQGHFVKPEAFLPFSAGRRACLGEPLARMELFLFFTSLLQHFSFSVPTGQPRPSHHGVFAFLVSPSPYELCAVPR
# Calcium and integrin-binding protein 1 (Homo sapiens), sequence (Q99828 whole entry, looked up): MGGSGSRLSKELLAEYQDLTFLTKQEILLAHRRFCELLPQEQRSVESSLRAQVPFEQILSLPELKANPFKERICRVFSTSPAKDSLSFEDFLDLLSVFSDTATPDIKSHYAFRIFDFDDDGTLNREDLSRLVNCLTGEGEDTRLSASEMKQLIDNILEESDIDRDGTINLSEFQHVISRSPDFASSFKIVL
# Cytochrome P450 2C9 (Homo sapiens), sequence (P11712 whole entry, looked up): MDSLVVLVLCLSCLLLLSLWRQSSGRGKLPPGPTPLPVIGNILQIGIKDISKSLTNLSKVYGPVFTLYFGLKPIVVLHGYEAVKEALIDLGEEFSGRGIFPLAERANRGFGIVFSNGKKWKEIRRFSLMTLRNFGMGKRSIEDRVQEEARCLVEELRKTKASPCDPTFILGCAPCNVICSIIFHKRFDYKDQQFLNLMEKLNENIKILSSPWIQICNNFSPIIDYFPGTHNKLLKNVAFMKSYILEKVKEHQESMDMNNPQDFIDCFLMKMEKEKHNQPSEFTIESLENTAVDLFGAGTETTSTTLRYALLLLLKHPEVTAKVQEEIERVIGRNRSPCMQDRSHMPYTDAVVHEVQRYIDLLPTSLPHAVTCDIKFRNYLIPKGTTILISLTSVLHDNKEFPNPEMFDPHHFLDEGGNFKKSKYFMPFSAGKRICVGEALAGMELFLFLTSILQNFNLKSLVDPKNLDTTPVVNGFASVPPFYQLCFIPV
# N-terminal Xaa-Pro-Lys N-methyltransferase 1 (Homo sapiens), sequence (Q9BV86 whole entry, looked up): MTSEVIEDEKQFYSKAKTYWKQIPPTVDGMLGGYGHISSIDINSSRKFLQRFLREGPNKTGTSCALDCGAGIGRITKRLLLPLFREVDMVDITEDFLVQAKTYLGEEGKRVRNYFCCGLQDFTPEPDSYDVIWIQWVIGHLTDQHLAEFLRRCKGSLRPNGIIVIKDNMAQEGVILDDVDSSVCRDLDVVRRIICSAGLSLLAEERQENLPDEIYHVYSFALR
# Cytochrome P450 3A4 (Homo sapiens), sequence (P08684 whole entry, looked up): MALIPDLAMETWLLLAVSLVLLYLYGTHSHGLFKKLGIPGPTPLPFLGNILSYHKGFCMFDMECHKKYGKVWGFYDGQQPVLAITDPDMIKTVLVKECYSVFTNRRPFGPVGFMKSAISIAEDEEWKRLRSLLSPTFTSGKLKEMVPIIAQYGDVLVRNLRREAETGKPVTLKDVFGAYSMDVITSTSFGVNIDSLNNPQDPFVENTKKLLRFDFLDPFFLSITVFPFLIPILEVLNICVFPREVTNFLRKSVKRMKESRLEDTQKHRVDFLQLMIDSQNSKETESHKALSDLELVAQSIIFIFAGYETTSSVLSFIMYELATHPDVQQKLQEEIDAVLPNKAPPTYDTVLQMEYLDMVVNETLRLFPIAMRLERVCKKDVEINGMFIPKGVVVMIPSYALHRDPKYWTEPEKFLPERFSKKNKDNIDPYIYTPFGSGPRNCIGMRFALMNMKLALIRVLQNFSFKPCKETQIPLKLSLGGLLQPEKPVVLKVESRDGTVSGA
smiles,measurement,setting,value
O=C(NCc1ccccc1)c1ccc2c(=O)n(-c3cccc(C(F)(F)F)c3)c(=S)[nH]c2c1,Potency,[1],inactive
same,Potency,[2],inactive
same,Potency,[3],10.7 µM (active)
same,Potency,[4],inactive
Cc1ccc(N2CCN(S(=O)(=O)N3CCCCC3)CC2)c(C)c1,Potency,[1],inactive
same,Potency,[3],0.849 µM (active)
CCCOc1ccc(S(=O)(=O)N2CCN(CCO)CC2)cc1-c1nc2c(CCC)cn(CC)c2c(=O)[nH]1,Potency,[1],inactive
same,Potency,[3],5.35 µM (active)
CNC(=O)COC(=O)N1CCC(CCc2ccc(Cl)cc2)CC1,Potency,[1],inactive
same,Potency,[3],21.3 µM (active)
Cc1nc2cc(C(=O)NCc3ccccn3)nn2c(C)c1Cc1cccc(Cl)c1,Potency,[1],inactive
same,Potency,[3],1.2 µM (active)
OC1(CN2CCC(COc3noc4cccc(O[C@@H]5CCOC5)c34)CC2)CCOCC1,Potency,[1],inactive
same,Potency,[5],6.74 µM (active)
same,Potency,[4],inactive
same,Potency,[6],inactive
O=C(O)c1cccc(-c2ccc(-c3cn(C(=O)N4CCCCC4Cc4ccccc4)nn3)cc2)c1 (configuration not stated),Potency,[1],inactive
same,Potency,[3],8.49 µM (active)
O=c1cc(OCc2ccc(F)cc2)ccn1-c1ccc(OCCN2CCCC2)cc1,Potency,[1],inactive
same,Potency,[5],16.9 µM (active)
same,Potency,[4],23 µM (active)
same,Potency,[6],8.17 µM (active)
O=C(Nc1ccccc1C(=O)Nc1ccc(CCO)cc1)c1ccc([N+](=O)[O-])cc1,Potency,[1],inactive
same,Potency,[3],inactive
Cc1cc(Nc2nc(-c3ccccc3)nc3ccccc23)n[nH]1,Potency,[1],inactive
same,Potency,[5],inactive
same,Potency,[4],2.9 µM (active)
same,Potency,[6],3.25 µM (active)
O=C(Nc1ccc(-c2ccnc(Nc3ccc(N4CCOCC4)cc3)n2)cc1)C1CCCN1 (configuration not stated),Potency,[1],inactive
same,Potency,[5],inactive
same,Potency,[4],4.61 µM (active)
same,Potency,[6],4.11 µM (active)
OC1CCC(Nc2nc(-c3ccccc3)nc3[nH]ccc23)CC1 (configuration not stated),Potency,[1],inactive
same,Potency,[3],2.68 µM (active)
CC(C)S(=O)(=O)Nc1ccc(F)c(C(=O)c2c[nH]c3ncc(-c4cccnc4)cc23)c1F,Potency,[1],inactive
same,Potency,[5],5.35 µM (active)
same,Potency,[4],4.09 µM (active)
same,Potency,[6],4.59 µM (active)
Cc1ccnc(NC(=O)C(C)c2cccc(C(=O)c3ccccc3)c2)c1 (configuration not stated),Potency,[1],inactive
same,Potency,[3],10.7 µM (active)
N[C@@H]1c2cccnc2[C@H](OC(=O)N2CCC(n3c(=O)[nH]c4ncccc43)CC2)CC[C@H]1c1cccc(F)c1F,Potency,[1],inactive
same,Potency,[5],6.74 µM (active)
same,Potency,[4],inactive
same,Potency,[6],inactive
O=C(Nc1cccc([N+](=O)[O-])c1)c1cccc(S(=O)(=O)N2CCCCCC2)c1,Potency,[1],inactive
same,Potency,[3],6.01 µM (active)
COc1ccccc1-c1ccc(-c2cn(C(=O)N3CCCCC3Cc3ccccc3)nn2)cc1 (configuration not stated),Potency,[1],inactive
same,Potency,[5],inactive
same,Potency,[6],inactive
CC(=O)Nc1nc(C)c(-c2nc(N3CCCC(O)C3)no2)s1 (configuration not stated),Potency,[1],inactive
same,Potency,[5],4.25 µM (active)
same,Potency,[4],0.916 µM (active)
same,Potency,[6],1.15 µM (active)
CCCn1cc2c(nc(NC(=O)Nc3ccc(OC)cc3)n3nc(-c4ccco4)nc23)n1,Potency,[1],inactive
same,Potency,[3],6.01 µM (active)
COC(=O)c1sccc1S(=O)(=O)Nc1ccc(Nc2ccccc2)cc1OC,Potency,[1],inactive
same,Potency,[3],2.39 µM (active)
CCCCc1c(-c2ccc(OC)cc2)[nH]c2nccnc12,Potency,[1],inactive
same,Potency,[3],inactive
same,Potency,[4],3.65 µM (active)
COc1ccc(NC(=O)c2ccc(-c3ccc(C(=N)N)cc3C)cc2)cc1N1CCN(C)CC1,Potency,[1],inactive
same,Potency,[3],inactive
same,Potency,[4],inactive
COc1ccc(N(C(=O)Nc2c(C)cccc2C)c2cc(Nc3ccc(N4CCN(C)CC4)cc3)ncn2)c(OC)c1,Potency,[1],inactive
same,Potency,[3],13.5 µM (active)
same,Potency,[4],10.3 µM (active)
COc1ccc2cc3c(NC(=O)c4ccco4)nn(C)c3nc2c1,Potency,[1],inactive
same,Potency,[3],15.1 µM (active)
same,Potency,[7],inactive
O=C1NC(=O)C(c2cnc3ccccn23)=C1c1cn2c3c(cc(F)cc13)CN(C(=O)N1CCCCC1)CC2,Potency,[1],inactive
same,Potency,[3],12 µM (active)
same,Potency,[4],5.2 nM (active) and 9.3 nM (active)
O=C(Nc1nnc(-c2ccc3c(c2)OCCO3)o1)C1CCCCC1,Potency,[1],inactive
same,Potency,[3],inactive
same,Potency,[4],inactive
CCC[C@@]1(CCc2ccccc2)CC(O)=C([C@H](CC)c2cccc(NS(=O)(=O)c3ccc(C(F)(F)F)cn3)c2)C(=O)O1,Potency,[1],inactive
same,Potency,[3],26.8 µM (active)
CC(C)NC(=O)COc1cccc(-c2nc(Nc3ccc4[nH]ncc4c3)c3ccccc3n2)c1,Potency,[1],inactive
same,Potency,[3],0.19 µM (active)
same,Potency,[4],7.42 µM (active)
CCN(CCNC(=O)Nc1ccccc1Br)c1cccc(C)c1,Potency,[1],inactive
same,Potency,[3],3.79 µM (active)
C=C(C)[C@@H]1CC=C(COC(=O)NC(=O)c2ncn3c(=O)n(C)nnc23)CC1,Potency,[1],inactive
same,Potency,[3],inactive
same,Potency,[4],inactive
COc1ccc2cc(-c3cc(-c4cc(Cl)cc(Cl)c4)nn3C(C)c3ccc(C(=O)NCCC(=O)O)cc3)ccc2c1 (configuration not stated),Potency,[1],inactive
same,Potency,[3],10.7 µM (active)
